Values joined by “and” are separate entries in the source; they are usually repeats but may differ in a detail not shown here. Identical values can stand only once. The campaign covered roughly 340,000 compounds. About 1,000 (0.29%) were called active. Cut-off read from the data, not from the text of the source: inconclusive = inhibition above about 29% without an active follow-up result; inactive = below that. Only a sample is shown. Entries with a potency or affinity are not part of this list.
Biological target: Genome polyprotein (Dengue virus type 2 (strain 16681-PDK53)) (UniProt P29991)
Experiment: flavivirus cap methylation enzyme inhibition – biochemical, confirmation dose response, primary screen (AID 588689)
Conditions: Dengue-2 NS5 methyltransferase capping enzyme assay, at 25 µM, stronger effect = higher value
[1] = measured here: pilot screen replicate inhibition

Sequence of Genome polyprotein (Dengue virus type 2 (strain 16681-PDK53)) (P29991 whole entry, looked up): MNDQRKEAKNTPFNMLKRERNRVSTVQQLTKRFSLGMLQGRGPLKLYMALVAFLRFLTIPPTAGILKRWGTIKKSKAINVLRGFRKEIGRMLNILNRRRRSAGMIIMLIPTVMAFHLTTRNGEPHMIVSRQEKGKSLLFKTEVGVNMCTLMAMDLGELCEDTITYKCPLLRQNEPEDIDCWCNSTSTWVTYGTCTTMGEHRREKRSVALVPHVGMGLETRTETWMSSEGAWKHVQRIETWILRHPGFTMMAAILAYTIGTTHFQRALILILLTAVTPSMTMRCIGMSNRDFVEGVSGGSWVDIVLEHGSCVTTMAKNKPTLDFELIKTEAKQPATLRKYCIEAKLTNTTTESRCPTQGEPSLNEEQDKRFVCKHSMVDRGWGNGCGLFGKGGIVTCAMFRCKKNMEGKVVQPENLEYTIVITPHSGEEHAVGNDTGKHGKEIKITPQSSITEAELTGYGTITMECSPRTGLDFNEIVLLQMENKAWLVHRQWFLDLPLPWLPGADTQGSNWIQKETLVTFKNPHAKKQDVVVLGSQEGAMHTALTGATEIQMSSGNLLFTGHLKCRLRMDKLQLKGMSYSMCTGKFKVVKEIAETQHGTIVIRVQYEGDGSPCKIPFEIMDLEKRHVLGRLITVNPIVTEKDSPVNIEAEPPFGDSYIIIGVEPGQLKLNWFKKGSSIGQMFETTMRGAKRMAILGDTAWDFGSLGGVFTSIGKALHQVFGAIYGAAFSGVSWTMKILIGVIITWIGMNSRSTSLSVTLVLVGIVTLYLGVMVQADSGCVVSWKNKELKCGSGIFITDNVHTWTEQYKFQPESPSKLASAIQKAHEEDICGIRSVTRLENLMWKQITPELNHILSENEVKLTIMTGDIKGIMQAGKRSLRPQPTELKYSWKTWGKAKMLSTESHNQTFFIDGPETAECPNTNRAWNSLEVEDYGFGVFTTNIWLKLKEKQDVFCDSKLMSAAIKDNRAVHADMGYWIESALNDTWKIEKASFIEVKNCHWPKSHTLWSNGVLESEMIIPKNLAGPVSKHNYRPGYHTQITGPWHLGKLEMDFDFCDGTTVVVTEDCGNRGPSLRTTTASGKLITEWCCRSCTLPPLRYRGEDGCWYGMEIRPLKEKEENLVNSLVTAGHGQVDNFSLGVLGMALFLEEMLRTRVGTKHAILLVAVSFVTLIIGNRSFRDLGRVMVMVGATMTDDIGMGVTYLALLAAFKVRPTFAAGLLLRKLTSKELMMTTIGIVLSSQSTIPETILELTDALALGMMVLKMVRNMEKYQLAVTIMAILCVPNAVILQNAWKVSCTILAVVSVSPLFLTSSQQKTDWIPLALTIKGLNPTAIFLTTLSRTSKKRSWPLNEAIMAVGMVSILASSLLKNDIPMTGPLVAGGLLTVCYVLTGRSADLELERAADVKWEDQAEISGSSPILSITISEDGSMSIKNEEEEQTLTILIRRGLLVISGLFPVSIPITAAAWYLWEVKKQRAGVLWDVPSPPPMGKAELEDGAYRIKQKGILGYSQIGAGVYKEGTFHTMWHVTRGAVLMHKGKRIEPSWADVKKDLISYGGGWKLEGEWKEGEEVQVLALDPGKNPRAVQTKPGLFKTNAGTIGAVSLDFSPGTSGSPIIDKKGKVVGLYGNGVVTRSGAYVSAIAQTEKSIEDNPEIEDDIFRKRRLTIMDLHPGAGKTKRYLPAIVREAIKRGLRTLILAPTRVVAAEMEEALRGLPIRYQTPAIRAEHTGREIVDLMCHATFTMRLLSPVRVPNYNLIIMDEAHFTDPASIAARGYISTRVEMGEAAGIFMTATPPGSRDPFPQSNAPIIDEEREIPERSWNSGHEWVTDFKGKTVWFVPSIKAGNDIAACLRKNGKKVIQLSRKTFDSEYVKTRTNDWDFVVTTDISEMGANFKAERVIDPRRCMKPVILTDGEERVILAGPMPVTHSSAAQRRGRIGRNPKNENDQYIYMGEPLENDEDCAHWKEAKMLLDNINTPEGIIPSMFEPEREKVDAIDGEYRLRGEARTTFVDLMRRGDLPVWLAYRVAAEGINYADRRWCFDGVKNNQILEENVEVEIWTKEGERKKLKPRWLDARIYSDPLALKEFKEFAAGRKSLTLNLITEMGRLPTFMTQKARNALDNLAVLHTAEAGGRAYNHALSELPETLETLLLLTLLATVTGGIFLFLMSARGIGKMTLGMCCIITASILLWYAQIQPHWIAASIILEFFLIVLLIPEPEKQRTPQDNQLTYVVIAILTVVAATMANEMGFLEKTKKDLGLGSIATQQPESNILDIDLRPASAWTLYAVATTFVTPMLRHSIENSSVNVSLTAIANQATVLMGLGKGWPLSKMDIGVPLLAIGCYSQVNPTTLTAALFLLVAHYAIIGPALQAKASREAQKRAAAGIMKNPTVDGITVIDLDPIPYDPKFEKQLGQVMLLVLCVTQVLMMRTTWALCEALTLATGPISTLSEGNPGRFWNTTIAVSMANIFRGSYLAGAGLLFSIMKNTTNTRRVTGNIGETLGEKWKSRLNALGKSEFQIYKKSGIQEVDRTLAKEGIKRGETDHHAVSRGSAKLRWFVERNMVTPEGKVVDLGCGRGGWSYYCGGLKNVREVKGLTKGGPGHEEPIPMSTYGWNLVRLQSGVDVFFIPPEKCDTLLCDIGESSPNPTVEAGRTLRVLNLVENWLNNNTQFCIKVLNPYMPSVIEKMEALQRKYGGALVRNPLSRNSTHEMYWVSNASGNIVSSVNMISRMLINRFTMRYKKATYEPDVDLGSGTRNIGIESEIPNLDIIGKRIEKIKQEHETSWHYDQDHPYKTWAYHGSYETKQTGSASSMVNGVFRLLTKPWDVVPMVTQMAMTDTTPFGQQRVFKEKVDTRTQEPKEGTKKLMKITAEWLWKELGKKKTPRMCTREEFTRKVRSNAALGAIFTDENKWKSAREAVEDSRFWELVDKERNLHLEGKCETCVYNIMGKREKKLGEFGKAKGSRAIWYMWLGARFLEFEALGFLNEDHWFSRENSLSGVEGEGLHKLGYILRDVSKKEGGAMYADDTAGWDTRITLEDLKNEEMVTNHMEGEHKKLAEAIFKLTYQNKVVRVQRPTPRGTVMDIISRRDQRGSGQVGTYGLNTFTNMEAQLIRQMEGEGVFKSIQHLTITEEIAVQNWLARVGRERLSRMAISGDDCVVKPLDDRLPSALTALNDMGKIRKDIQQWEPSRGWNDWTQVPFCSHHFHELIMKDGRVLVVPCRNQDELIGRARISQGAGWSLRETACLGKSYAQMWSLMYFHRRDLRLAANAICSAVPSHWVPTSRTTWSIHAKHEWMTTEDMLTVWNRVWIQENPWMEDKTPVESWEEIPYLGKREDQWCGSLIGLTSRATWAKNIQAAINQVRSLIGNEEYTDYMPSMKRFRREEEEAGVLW

Row | SMILES | inhibition | inhibition [1] [%]
1 | C[n+]1c(-c2ccccc2)cc2c(=Cc3ccccc3)c3ccccc3n21 | -8.87% (inactive) | 
2 | COc1cc(C=c2c3ccccc3n3c2cc(-c2ccccc2)[n+]3C)cc(OC)c1OC | -32.8% (inactive) | 
3 | CN(C)c1ccc(C=c2c3ccccc3n3c2cc(-c2ccccc2)[n+]3C)cc1 | 16.6% (inactive) | 
4 | CN(C)c1ccc(C=c2c3cc(O)ccc3n3c2cc(-c2ccccc2)[n+]3C)cc1 | 27.4% (inactive) | 
5 | C=CCn1c(SCC#N)nc2ccccc2c1=O | 0.54% (inactive) | 
6 | Cc1ccc(NC(=O)C(C)Sc2nnc(C)n2C)cc1 (stereo unspecified) | -10.5% (inactive) | -8.82
7 | Nc1ccc(N=Nc2ccc(O)cc2)c(N)n1 | -2.31% (inactive) | 
8 | Oc1ccc(N=Nc2ccc3ccccc3c2)cc1 | -0.57% (inactive) | 
9 | COc1ccc(NC(=O)C2CCCN(S(=O)(=O)c3ccc4[nH]c(=O)ccc4c3)C2)cc1OC (stereo unspecified) | -7.99% (inactive) | 
10 | CCN(CC)CCN(Cc1cc2cc3c(cc2[nH]c1=O)OCO3)C(=S)NCCCOC | -4.77% (inactive) | 
11 | Cc1[nH]c2ccccc2c1C1C(c2ccccc2)=NN=C(C(C)C)N1O (stereo unspecified) | -11.8% (inactive) | 
12 | CCCN(CCC)S(=O)(=O)c1cccc(-c2csc(C)n2)c1 | -5.33% (inactive) | 
13 | COc1cccc(CN(C)C(=O)C2CSC3(C)CCC(=O)N23)c1OC (stereo unspecified) | -4.42% (inactive) | 
14 | COc1cc(/C=C2/NC(=O)N(Cc3ccccc3F)C2=O)ccc1Oc1ccc([N+](=O)[O-])cn1 | -0.72% (inactive) | 
15 | COc1cc(/C=C2/NC(=O)N(Cc3ccccc3F)C2=O)cc(OC)c1O | 1.47% (inactive) | 
16 | COc1ccc(Cl)cc1-c1nc(SCC(=O)N(C)C)n[nH]1 | -2.97% (inactive) | 
17 | Cc1nc2sc(C(c3ccco3)N3CCc4ccccc4C3)c(O)n2n1 (stereo unspecified) | -4.07% (inactive) | 
18 | CCCCNC(=O)c1onc(CSc2ccccc2CC)c1C(=O)O | 6.29% (inactive) | 
19 | CCCCNC(=O)c1onc(CSc2ccccc2C)c1C(=O)O | 7.73% (inactive) | 
20 | Cc1cccc(NC(=O)N(Cc2nc3ccccc3c(=O)[nH]2)C2CCCC2)c1 | -1.56% (inactive) | 
21 | Cc1ccc(S(=O)(=O)Nc2cccc(S(=O)(=O)Nc3ccccc3C(=O)O)c2)c(C)c1 | 17.5% (inactive) | 
22 | O=C(O)c1cccc(-n2sc3ccccc3c2=O)c1 | -2.4% (inactive) | 

Row | SMILES | inhibition | inhibition [1] [%]
23 | CN(C)S(=O)(=O)c1cccc(-n2sc3ccccc3c2=O)c1 | -48.9% (inactive) | 
24 | CCOc1ccc(Br)cc1S(=O)(=O)Nc1cccc(S(=O)(=O)Nc2ccccc2C(=O)O)c1 | 11.4% (inactive) | 
25 | CN(CCOc1ccccc1)C(=O)c1cc(S(=O)(=O)N2CCOCC2)ccc1Cl | -7.25% (inactive) | 
26 | NS(=O)(=O)c1ccc(NC(=O)Cc2cccs2)cc1 | 0% (inactive) | 
27 | O=c1[nH]c2cc([N+](=O)[O-])cc(Cl)c2c2ccccc12 | 5.75% (inactive) | 
28 | CNC(=O)CN1C(=O)NC2(CCc3ccccc3C2)C1=O (stereo unspecified) | 0.74% (inactive) | 
29 | COCC(C)n1c(SCC(=O)NC(=O)Cc2ccccc2)nc2ccccc2c1=O (stereo unspecified) | 1.46% (inactive) | 
30 | CSc1nsc(SCC(=O)Nc2ccc(Cl)c(C(=O)O)c2)n1 | 8.31% (inactive) | 
31 | O=C(CSc1n[nH]c(-c2ccncc2)n1)Nc1ccc(Cl)c(C(=O)O)c1 | 0.89% (inactive) | 
32 | O=C(Cn1cnc([N+](=O)[O-])n1)N/N=C/c1cc(Cl)ccc1O | -13.5% (inactive) | 
33 | NS(=O)(=O)c1ccc(NS(=O)(=O)c2ccc(NC(=O)C3CC3)cc2)cc1 | 15.1% (inactive) | 
34 | Cc1csc(SCC(=O)Nc2ccc(F)cc2Cl)n1 | -8.4% (inactive) | 
35 | O=C(Nc1ncccc1Cl)C(Sc1ccccc1)c1ccccc1 (stereo unspecified) | -1.88% (inactive) | -5.46
36 | CNC(=O)Oc1ccc2c(c1)[C@]1(C)CCN(C)C1N2C (stereo partly specified) | 0% (inactive) | 
37 | CNC(=O)Oc1ccc2c(c1)[C@]1(C)CCN(C)[C@@H]1N2C | -1.49% (inactive) and -0.75% (inactive) | 
38 | O=C(Nc1ccc(Cl)cc1)Nc1ccc2c(c1)N1CCN=C1S2 | -47.1% (inactive) | 
39 | COC(=O)c1ccccc1NC(=O)CSc1nccn1C | 0.56% (inactive) | 
40 | COc1cc(-c2ccc3sc(-c4ccsc4)c(C#CCO)c3c2)cc(OC)c1OC | 3.31% (inactive) | 
41 | Cc1ccc(C2=C(O)c3ccccc3C(=O)C2=O)cc1 | 10.5% (inactive) | 
42 | Cc1ccc(C2=C(O)C(=O)C(c3ccc(C)cc3)=C(O)C2=O)cc1 | 2.31% (inactive) | 
43 | COc1ccc([N+](=O)[O-])cc1-c1[nH]c(-c2ccc(C(=O)O)cc2)nc1-c1ccccc1 | -2.87% (inactive) | 
44 | CC(=O)Nc1ccc(S(=O)(=O)Nc2c(C)nn(-c3ccccc3)c2C)cc1 | -3.38% (inactive) | 

Row | SMILES | inhibition | inhibition [1] [%]
45 | COc1cc(NC(=O)C2CCCCC2)c2ncccc2c1 | -4.93% (inactive) | 
46 | COc1cc(NCc2ccccc2O)c2ncccc2c1 | -1.29% (inactive) | 
47 | CCN(CCCNC(=O)CNC(=O)c1nn(-c2ccc(OC)cc2OC)c(=O)c2ccccc12)c1cccc(C)c1 | -2.2% (inactive) | 
48 | Cc1cccc(-n2ccnc2SCC(=O)Nc2cc(C)on2)c1 | -6.93% (inactive) | 
49 | COc1ccc2[nH]c3c(c2c1)CCN1C(=O)C(CC(=O)NC(C)(C)C)C[C@H](C(=O)N(C(C)C)C(C)C)[C@@]31C (stereo partly specified) | -6.62% (inactive) | -4.89
50 | Cc1cc(C)nc(SCC(=O)Nc2ccc(S(=O)(=O)Nc3cc(C)on3)cc2)n1 | -0.67% (inactive) | 
51 | Cc1cc(NS(=O)(=O)c2ccc(NC(=O)CSc3nc4sc(C(=O)O)c(C)c4c(=O)[nH]3)cc2)no1 | 1.64% (inactive) | 
52 | O=C1C(=O)N(C/C=C/c2ccccc2)c2ccccc21 | -12.9% (inactive) | 
53 | N#CCCn1cc(/C=N/O)c(-c2ccc(F)cc2)n1 | -2.03% (inactive) | 
54 | CC1=NNC(=O)/C1=C\c1cn(-c2ccccc2)nc1-c1ccccc1 | 10.9% (inactive) | 
55 | CC1(C)CC(=O)C(=Cc2cn(-c3ccccc3)nc2-c2ccccc2)C(=O)C1 | 27.8% (inactive) | 
56 | CC1(C)CC(=O)C(=Cc2cn(-c3ccccc3)nc2-c2ccc(Cl)cc2)C(=O)C1 | -1.09% (inactive) | 
57 | CC1=NN(c2ccccc2)C(=O)/C1=C\c1cn(CCC#N)nc1-c1ccc(Cl)cc1 | 5.39% (inactive) | 
58 | N#CCCn1cc(/C=C2\NC(=S)N(c3ccccc3)C2=O)c(-c2ccc(F)cc2)n1 | -8.84% (inactive) | 
59 | Cc1ccc(NC(=O)c2cc(-c3cc(Cl)ccc3O)n[nH]2)cc1C | -6.12% (inactive) | 
60 | COc1cccc(N2CCN(C(=O)CNC(=O)c3sc4ccccc4c3Cl)CC2)c1 | -1.29% (inactive) | 
61 | O=C1CN(C(=O)COC(=O)c2ccccc2NCc2ccco2)c2ccccc2N1 | -4.76% (inactive) | 
62 | CCOC(=O)c1c(C)[nH]c(C(=O)OCC(=O)N(CC(C)C)C2CCS(=O)(=O)C2)c1C (stereo unspecified) | 4.1% (inactive) | 
63 | Cc1c(N(C)C(=O)c2ccccc2F)c(=O)n(-c2ccccc2)n1C | 2.15% (inactive) | 
64 | COc1cccc(C(NC(=O)c2ccccc2F)NC(=O)c2ccccc2F)c1 | -5.64% (inactive) | 
65 | CC(=NCCCNC1CCCCC1)C1=C(O)CC(C)(C)CC1=O | 10.2% (inactive) | 
66 | O=C(NC1CCCc2ccccc21)C1CCN(c2c3c(nc4ncnn24)CCC3)CC1 (stereo unspecified) | -6.95% (inactive) | 

Row | SMILES | inhibition | inhibition [1] [%]
67 | O=C(O)C(Cc1ccccc1)N1C(=O)CCC1=O (stereo unspecified) | -3.06% (inactive) | 
68 | O=C(O)C(Cc1ccccc1)N1C(=O)c2ccccc2C1=O (stereo unspecified) | -1.57% (inactive) | 
69 | O=C(O)C(Cc1ccc(O)cc1)N1C(=O)c2c(Cl)c(Cl)c(Cl)c(Cl)c2C1=O (stereo unspecified) | 16.9% (inactive) | 
70 | O=C(O)C(Cc1ccccc1)N1C(=O)c2cccc3cccc(c23)C1=O (stereo unspecified) | -2.21% (inactive) | 
71 | Cc1cccc(C)c1NC(=O)C(c1ccc([N+](=O)[O-])cc1)N1CCCCC1 (stereo unspecified) | -3.23% (inactive) | 
72 | Cc1onc(-c2ccccc2Cl)c1C(=O)Nc1ccc(-c2nnc3n2CCCCC3)cc1 | 9.09% (inactive) | 
73 | O=C(CNC(=O)c1cccs1)Nc1ccncc1 | 1.47% (inactive) | 
74 | Cc1cc(C(C)(C)C)oc1C(=O)N(CC(=O)NC1CCCC1)c1cccc(C(F)(F)F)c1 | -5.56% (inactive) | 
75 | CCc1c(C(=O)O)[nH]c2ccc(Br)cc12 | 7.42% (inactive) | 
76 | Cc1[nH][nH]c(=O)c1C(c1cc(Br)ccc1O)c1c(C)[nH][nH]c1=O | 0% (inactive) | 
77 | O=C(CC(c1ccccc1)c1cc(Br)ccc1O)N1CCCC1 (stereo unspecified) | -0.78% (inactive) | 
78 | CCOC(=O)c1[nH]c2ccccc2c1NC(C)=O | 1.39% (inactive) | 
79 | CCOc1ccccc1NC(=O)CSCC(=O)Nc1ccccc1 | 0% (inactive) | 
80 | CCOC(=O)N1CCN(CC(O)COCC2=CCC3CC2C3(C)C)CC1 (stereo unspecified) | 6.09% (inactive) | 
81 | C[C@@H](C(=O)Nc1ccc2ccccc2c1)[C@H]1C[C@]1(C)[C@H](NC(=O)OCc1ccccc1)c1ccccc1 | 4.76% (inactive) | 
82 | CCOC(=O)N1CCN(S(=O)(=O)N2CCCC(C(=O)NCc3ccccc3Cl)C2)CC1 (stereo unspecified) | -6.21% (inactive) | 
83 | CC(NC(=O)C1CCC1)c1ccc(Cl)cc1 (stereo unspecified) | -3.24% (inactive) | 
84 | Cc1ccc(-c2ccc(/C=N/N3C(=O)C4C5C=CC(C6CC56)C4C3=O)o2)c([N+](=O)[O-])c1 (stereo unspecified) | -2.05% (inactive) | 
85 | O=C1C2C3C=CC(C4CC34)C2C(=O)N1/N=C/c1ccc(-c2ccc(Cl)cc2[N+](=O)[O-])o1 (stereo unspecified) | 0% (inactive) | 
86 | COCc1cc(C)nc(N/N=C/c2ccc(-c3ccc(Cl)cc3[N+](=O)[O-])o2)c1C#N | 0.9% (inactive) | 
87 | Cc1ccc(-c2ccc(/C=N/N3C(=O)C4C5C=CC(CC5)C4C3=O)o2)c([N+](=O)[O-])c1 (stereo unspecified) | 4.83% (inactive) | 
88 | Cc1nc2ccccn2c1C(=O)N/N=C/c1ccccc1Cl | 0.65% (inactive) | 

From PubChem BioAssay AID588689 (Southern Research Specialized Biocontainment Screening …, 2011)
